This is an account of results in PubChem BioAssay (NCATS).

A short description of assay [1]: qHTS profiling for inhibitors of Plasmodium falciparum proliferation (AID 504749). Further: potency means the concentration at half of the fitted maximal effect.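 On activity, negative = inhibition: 0% = DMSO vehicle and full inhibition = artemisinin control.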 On all read-outs here: nearly all actives have a fitted effect of over 60% in size. To be noted: P. falciparum in erythrocytes, SYBR Green DNA, 72 h; for activity, negative = inhibition: at 28.7 µM (top of the series). In outline:
(§1)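 Fluorescence of SYBR Green-bound parasite DNA, read at 485/535 nm, served as the growth measure. Infected erythrocytes were cultured with compound 72 h; artemisinin (0.29 uM) and DMSO wells defined the normalization range.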
For orientation: In qHTS, concentration-response curves come from the screen itself.

Assay [2] has as its system 3D7. The assay is described as above. To be noted: P. falciparum in erythrocytes, SYBR Green DNA, 72 h; series mostly up to 28.7 µM. The method in brief:
as §1

Assay [3] deals with 7G8. The assay is described as above. Particulars: P. falciparum in erythrocytes, SYBR Green DNA, 72 h; series mostly up to 28.7 µM. The method in brief:
as §1

Assay [4] relates to AA1029. The assay is described as above. Particulars: P. falciparum in erythrocytes, SYBR Green DNA, 72 h; series mostly up to 28.7 µM. The method in brief:
as §1

In assay [5] the test system is AS120. The assay is described as above. To be noted: P. falciparum in erythrocytes, SYBR Green DNA, 72 h; series mostly up to 28.7 µM. In outline: as §1
Assay [6] has as its system ATS189. Described as above. To be noted: P. falciparum in erythrocytes, SYBR Green DNA, 72 h; series mostly up to 28.7 µM. In outline: as §1
Assay [7] relates to ATS95. The assay is described as above. To be noted: P. falciparum in erythrocytes, SYBR Green DNA, 72 h; series mostly up to 28.7 µM. In outline: as §1
Assay [8] has as its system C2A. Described as above. To be noted: P. falciparum in erythrocytes, SYBR Green DNA, 72 h; series mostly up to 28.7 µM. The method in brief: as §1
The subject of assay [9] is CP185. The assay is described as above. To be noted: P. falciparum in erythrocytes, SYBR Green DNA, 72 h; series mostly up to 28.7 µM. In outline:
as §1

The subject of assay [10] is CP191. The assay is described as above. Particulars: P. falciparum in erythrocytes, SYBR Green DNA, 72 h; series mostly up to 28.7 µM. In outline: as §1
In assay [11] the test system is CP192. Described as above. To be noted: P. falciparum in erythrocytes, SYBR Green DNA, 72 h; series mostly up to 28.7 µM. In outline:
as §1

The subject of assay [12] is CP194. Described as above. Particulars: P. falciparum in erythrocytes, SYBR Green DNA, 72 h; series mostly up to 28.7 µM. In outline:
as §1

Assay [13] has as its system CP201. The assay is described as above. Particulars: P. falciparum in erythrocytes, SYBR Green DNA, 72 h; series mostly up to 28.7 µM. The method in brief:
as §1

Assay [14] is described as follows: qHTS drug screen for cell cycle checkpoint inhibitors in PARPi-resistant BRCA-mutant ovarian cancer cell lines. (AID 1963452; calls by dose curve). Particulars: PEO1/OlaR viability, CellTiter-Glo luminescence, 96 h, stronger effect = lower value. In outline:
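PEO1, PEO4 and PEO1/OlaR ovarian cancer cells, 600 per well, exposed 96 h at 37C to a dilution series. Viability read by CellTiter-Glo luminescence, normalized to DMSO and empty wells; activity summarized as Z-AUC.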

Assay [15] concerns the target Cytochrome P450 1A2 (Homo sapiens) (UniProt P05177). Briefly: qHTS for inhibitors of CYPIA2 against the NCATS DSHEA and TCM libraries (AID 1919976). Further: on the % scale 0 is the no-effect control and ±100 the full control effect. To be noted: recombinant CYP1A2 enzyme activity, luminescence; series mostly up to 37 µM. In outline:
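Luminescence read-out: pro-luciferin converted to D-luciferin by CYP1A2, detected with P450-Glo reagent after 30 min RT. Enzyme plus substrate got compounds for 15 min RT; NADPH regeneration solution (final 1x) started a 30-45 min reaction, light-protected.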

Assay [16] can be described thus: qHTS Counterscreen for compound interference against the NCATS DSHEA and TCM libraries (AID 1919978).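 Further: compounds preincubated with 1 µM D-luciferin or buffer before detection reagent; % of control where 0% means no effect.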 Particulars: firefly luciferase detection reagent interference, luminescence. In outline:
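Firefly luciferase detection reagent was added after compounds (19.5 nM–39.8 uM final) had been incubated 15 min at room temperature with 1 uM D-luciferin or with 100 mM phosphate buffer alone. Luminescence was read after 30 min at room temperature.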

Assay [17] can be described thus: Dual reporter qHTS for agonist of Pregnane X Receptor (hPXR) against the NCATS DSHEA and TCM libraries: Fluorescence readout (AID 1920058). Further: 0% is about no effect. To be noted: PXR dual reporter cells; series mostly up to 40 µM. The method in brief: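 Fluorescence read-out for cell viability: CellTiter-Fluor, 1 h at 37 °C, Ex/Em 405/540 nm. This followed ~24 h treatment of hPXR-Luc HepG2 cells with substances in agonist mode.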

For assay [18], the target named is Nuclear receptor subfamily 1 group I member 2 (Homo sapiens) (UniProt O75469). Briefly: Dual reporter qHTS for antagonist of Pregnane X Receptor (hPXR) against the NCATS DSHEA and TCM libraries: Luminescence Readout (AID 1920060). Further: 0% is about no effect. Particulars: hPXR dual reporter cells, luciferase luminescence, antagonist mode; series mostly up to 40 µM. In outline: (§2)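 Rifampicin-stimulated (2 uM final) hPXR-luciferase HepG2 cells were treated for 24 h with DSNP/TCM substances. Viability came from CellTiter-Fluor fluorescence, reporter activity from ONE-Glo luminescence.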

The nature of assay [19]: Dual reporter qHTS for antagonist of Pregnane X Receptor (hPXR) against the NCATS DSHEA and TCM libraries: Fluorescence Readout (AID 1920061). Further: 0% is about no effect. To be noted: PXR dual reporter cells, antagonist mode; series mostly up to 40 µM. In outline:
as §2

For assay [20], the target named is Nuclear receptor subfamily 1 group I member 2 (Homo sapiens) (UniProt O75469). Briefly: Dual reporter qHTS for agonist of Pregnane X Receptor (hPXR) against the NCATS DSHEA and TCM libraries: Luminescence readout (AID 1920059). Further: 0% is about no effect. To be noted: hPXR dual reporter cells, luciferase luminescence agonist; series mostly up to 40 µM. The method in brief: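 hPXR-LucHepG2 cells in phenol red-free DMEM with 5% charcoal-stripped FBS, 2000 cells/well, attached 5 h, then exposed 24 h at 37C to compounds; rifampicin as positive agonist control (2.8 nM–92 uM). Luciferase luminescence read.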

Where [21] appears, read: measured here: PEO1 parental Z-AUC.

Results filed as inconclusive are left out. The source made the active and inactive calls. Unless noted, the call rests on the fitted dose curve; in most records, active means well fitted curve in the direction sought with a large enough effect; inconclusive means small, poorly fitted or top-dose-only effect, or another doubt; inactive means no such curve, though single readings can be large; an effect the other way counts as inactive or inconclusive. Where a SMILES comes first, the peptide text is derived from it. Bridges are numbered along the chain shown (N, C = ends). [ ]: non-standard residue; d: D form. hArg = N=C(N)NCCCC[C@H](N)C(=O)O; Mpa = O=C(O)CCS

Sequence of Nuclear receptor subfamily 1 group I member 2 (Homo sapiens) (O75469 whole entry, looked up): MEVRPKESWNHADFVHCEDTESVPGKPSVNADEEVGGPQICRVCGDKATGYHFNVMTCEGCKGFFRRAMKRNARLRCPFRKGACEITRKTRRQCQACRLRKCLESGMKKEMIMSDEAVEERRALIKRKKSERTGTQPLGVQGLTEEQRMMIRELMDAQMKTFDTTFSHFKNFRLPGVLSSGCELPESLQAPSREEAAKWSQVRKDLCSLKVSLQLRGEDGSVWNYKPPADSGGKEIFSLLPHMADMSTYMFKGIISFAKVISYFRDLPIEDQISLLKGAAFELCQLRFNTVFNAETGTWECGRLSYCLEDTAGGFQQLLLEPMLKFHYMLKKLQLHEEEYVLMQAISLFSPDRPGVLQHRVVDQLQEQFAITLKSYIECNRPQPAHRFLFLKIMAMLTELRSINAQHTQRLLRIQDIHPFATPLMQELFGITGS
Sequence of Cytochrome P450 1A2 (Homo sapiens) (P05177 whole entry, looked up): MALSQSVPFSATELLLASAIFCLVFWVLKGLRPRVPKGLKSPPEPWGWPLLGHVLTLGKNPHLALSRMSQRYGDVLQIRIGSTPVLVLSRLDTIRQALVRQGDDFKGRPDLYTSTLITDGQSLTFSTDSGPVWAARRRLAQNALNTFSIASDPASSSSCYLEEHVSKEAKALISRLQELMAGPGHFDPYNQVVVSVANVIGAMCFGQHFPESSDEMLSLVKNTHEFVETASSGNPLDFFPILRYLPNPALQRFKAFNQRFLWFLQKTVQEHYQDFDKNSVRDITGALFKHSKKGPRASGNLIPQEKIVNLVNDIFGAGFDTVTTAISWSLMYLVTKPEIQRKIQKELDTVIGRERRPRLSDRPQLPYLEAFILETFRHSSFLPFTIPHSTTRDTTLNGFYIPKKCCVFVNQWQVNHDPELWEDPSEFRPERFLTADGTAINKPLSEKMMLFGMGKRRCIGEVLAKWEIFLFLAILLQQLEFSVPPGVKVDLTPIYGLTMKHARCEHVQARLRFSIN

As for `COC(=O)c1cccnc1`, the figures for the activity, negative = inhibition in assay [1] (parasite line A) and in [1] (parasite line B) were 7.8% (inactive) and 16.6% (inactive), respectively. Further, the Potency entry in assay [2], in assay [3], in assay [4], in assay [5], in assay [6] and in assay [7] was “inactive” in each case. Besides, the Potency entry in [8] and in [9] was “inactive” throughout. For the same compound, the outcome in assay [10], in assay [11], in assay [12] and in assay [13] was inactive.

Regarding `CN(C(=O)c1c(O)c2ccccc2n(C)c1=O)c1ccccc1`, the Z-AUC is 0.957 (inactive) in [14], 0.533 in [14] (setting [21]) and 0.496 in assay [14] (measured here: PEO4 Z-AUC). In addition, the results for the activity, negative = inhibition in assay [1] (parasite line A) and in assay [1] (parasite line B) were 16.3% (inactive) and 2.94% (inactive), respectively. The Potency result in assay [2], in [4], in [5], in assay [6], in assay [7] and in [8] was “inactive” in each case. Also, the Potency result in assay [9] is “inactive”. Further, the result in assay [10], in assay [11], in assay [12] and in [13] was inactive.

With `CC(C)=CCC[C@@](C)(O)[C@H]1CC=C(C)CC1`, the outcome in [15], in assay [17], in assay [18] and in [19] was inactive. In assay [16], the max response is 1.71% (inactive).

`COC(=O)c1ccccc1C(=O)c1ccc(OCCN2CCCCC2)cc1`: the activity, negative = inhibition in assay [1] (parasite line A) is 9.58% (inactive); in assay [1] (parasite line B), 5.94% (inactive). The Potency result in assay [2], in assay [3], in assay [4], in [5], in assay [6] and in assay [7] was “inactive” in each case. The Potency entry in assay [8] and in assay [9] was “inactive” in each case. Further, the call in [10], in assay [11], in assay [12] and in assay [13] was inactive.

On to `NC(=O)[C@@H]1CSSCCC(=O)N[C@@H](CCCCN=C(N)N)C(=O)NCC(=O)N[C@@H](CC(=O)O)C(=O)N[C@@H](Cc2c[nH]c3ccccc23)C(=O)N2CCC[C@H]2C(=O)N1` ([Mpa][hArg]GDWPC-NH2; disulfide 1-7), for which the figures for the activity, negative = inhibition in [1] (parasite line A) and in assay [1] (parasite line B) were -6.16% (inactive) and 11.6% (inactive), respectively. Further, the Potency result in assay [2], in [3], in assay [4], in assay [5], in [6] and in assay [7] was “inactive” each time. The Potency entry in assay [8] and in [9] was “inactive” each time. Also, the compound was called inactive in assay [10], in assay [11], in assay [12] and in [13].

In the case of `COc1ccc(Cc2cnc(N)nc2N)cc1OC`, the Potency is 3.55 µM (active) in assay [1] (parasite line A), 8.91 µM (active) in assay [1] (parasite line B) and 7.08 µM (active) in [2]. The Potency result in [3], in assay [4], in assay [5], in assay [6], in assay [7] and in assay [8] was “inactive” each time. The Potency entry in [9] was “inactive”. In addition, the outcome in assay [10], in [11], in assay [12] and in assay [13] was inactive.

Consider `Cc1ccsc1C(=CCCN1CCC[C@@H](C(=O)O)C1)c1sccc1C`, for which the values for the Z-AUC in [14], in assay [14] (setting [21]) and in [14] (measured here: PEO4 Z-AUC) were -0.0792 (inactive), 0.789 and 0.901, respectively. Moreover, the activity, negative = inhibition in assay [1] (parasite line A) was 0.673% (inactive); in assay [1] (parasite line B) it was 3.18% (inactive). The Potency result in assay [2], in [3], in assay [4], in assay [5], in assay [6] and in assay [7] was “inactive” each time. Moreover, the Potency entry in assay [8] and in [9] was “inactive” throughout. For the same compound, the outcome in assay [10], in assay [11], in assay [12] and in assay [13] was inactive.

In the case of `NC(=O)NC1NC(=O)NC1=O` (configuration not stated), the result in assay [15], in assay [17], in assay [20], in assay [18] and in assay [19] was inactive. The max response in assay [16] was -2.81% (inactive).

Take `O=C(O)/C=C/c1ccc(Cn2ccnc2)cc1`: the Z-AUC in assay [14] is 1.62 (inactive); in assay [14] (setting [21]), 1.73; in assay [14] (measured here: PEO4 Z-AUC), 2.28.

On to `CC(N)CCCC(C)(C)O` (configuration not stated), for which the figures for the activity, negative = inhibition in assay [1] (parasite line A) and in assay [1] (parasite line B) were 12.5% (inactive) and -7.47% (inactive), respectively. For the same compound, the Potency entry in assay [2], in [3], in [4], in assay [5], in assay [6] and in assay [7] was “inactive” each time. In addition, the Potency entry in [8] and in assay [9] was “inactive” throughout. Besides, the result in assay [10], in assay [11], in assay [12] and in assay [13] was inactive.
